The values that follow come from PubChem BioAssay AID602438 (Sanford-Burnham Center for Chemical Genomics, 2012).

Molecules are shown by their SMILES. Out of some 360,000 compounds screened, about 3,100 (0.86%) were called active. Only a selection was taken, and actives are over-represented in it overall. A number with no mark means an inactive call.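 How the source made its calls: active means inhibition or corrected inhibition above about 18%, plus a signal ratio from 0.5 to 1.5 (limit read from the data, passing the limit was not always enough); inactive means the rest.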

For orientation: inhibition means the change of the read-out against control, counted positive when it falls.

The target of this test is Neuropilin-1 (Homo sapiens) (UniProt O14786). The test can be described thus: NRP-1/CendR peptide interaction modulators – biochemical, fluorescence polarization, uHTS, primary screen (AID 602438). The note with it: FAM-RPARPAR peptide binding to NRP-1, fluorescence polarization; at 25 µM; hits give high values.
Chain of Neuropilin-1 (Homo sapiens) (O14786 whole entry, looked up): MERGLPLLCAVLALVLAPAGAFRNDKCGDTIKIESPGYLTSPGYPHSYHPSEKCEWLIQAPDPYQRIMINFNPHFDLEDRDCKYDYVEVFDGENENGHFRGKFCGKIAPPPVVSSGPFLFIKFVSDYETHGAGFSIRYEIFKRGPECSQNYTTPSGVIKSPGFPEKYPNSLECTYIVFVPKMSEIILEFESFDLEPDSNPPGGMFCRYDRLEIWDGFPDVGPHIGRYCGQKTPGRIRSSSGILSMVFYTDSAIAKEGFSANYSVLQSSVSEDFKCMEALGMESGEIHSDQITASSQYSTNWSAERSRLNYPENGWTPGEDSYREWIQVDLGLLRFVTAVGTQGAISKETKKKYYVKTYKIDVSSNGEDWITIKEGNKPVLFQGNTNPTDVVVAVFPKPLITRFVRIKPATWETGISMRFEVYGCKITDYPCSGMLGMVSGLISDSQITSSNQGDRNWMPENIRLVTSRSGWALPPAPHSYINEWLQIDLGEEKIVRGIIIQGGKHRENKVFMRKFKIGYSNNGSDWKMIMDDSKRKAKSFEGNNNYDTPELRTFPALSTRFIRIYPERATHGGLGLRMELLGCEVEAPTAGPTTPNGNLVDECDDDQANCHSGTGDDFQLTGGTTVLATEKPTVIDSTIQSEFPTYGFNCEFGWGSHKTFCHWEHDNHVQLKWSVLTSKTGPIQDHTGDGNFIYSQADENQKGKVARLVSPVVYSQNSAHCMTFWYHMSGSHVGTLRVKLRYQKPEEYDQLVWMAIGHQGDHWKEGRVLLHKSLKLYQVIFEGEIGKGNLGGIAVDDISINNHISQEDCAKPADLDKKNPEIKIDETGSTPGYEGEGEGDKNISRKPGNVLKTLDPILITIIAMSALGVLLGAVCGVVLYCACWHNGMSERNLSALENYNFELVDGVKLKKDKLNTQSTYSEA
With `COC(=O)C1=C(c2ccccc2)C[C@@H]2CC[C@H]1N2C(=O)N1CCCCC1`, the inhibition is 32.5% (active). On to `CN1CCN(C(=O)COc2ccc(C(C)(C)C)cc2Br)CC1`, for which the inhibition is 10%. For `Cc1ccc(S(=O)(=O)N(C)c2ccc(C(=O)NCC3(N(C)C)CCCCC3)cc2)cc1`, the inhibition is -2%. For the molecule `COc1ccccc1C1=NCc2nnc(CSC)n2-c2ccc(Cl)cc21`, the inhibition is 10.2%.

Consider `Cc1ccc(OC(=O)N(C)C[C@@H]2OCc3cnnn3CCCC(=O)N([C@H](C)CO)C[C@@H]2C)cc1`, for which the inhibition was 9.5%. For the molecule `COC(=O)C1=C(c2ccc(C(C)=O)cc2)C[C@@H]2CC[C@H]1N2C(=O)NCCNC(C)=O`, the inhibition was 34.8% (active). With `CCCCCCN=C(CC)c1c(O)n(CCCC)c(=O)[nH]c1=O`, the inhibition is -5.7%. As to `O=c1[nH]c2ccccc2n1C1CCN(C(c2ccccc2)c2nnnn2Cc2ccccc2)CC1` (stereo not given), the inhibition is 11.2%.

As to `CC(C)c1ccc(OCC(=O)N2CCN(C)CC2)c(Br)c1`, the inhibition is 13.4%. With `Cc1ccc(Cn2nnnc2CN2CCC(n3nnc4ccccc43)CC2)cc1`, the inhibition is 25.7% (active).

Turning to `CCN1c2nc3c(C)cccn3c(=O)c2CC2(C(=O)N(C)C(=O)N(C)C2=O)C1C` (stereo not given), the inhibition is 10.7%. Consider `NCCc1c[nH]c2ccc(O)cc12`, for which the inhibition was 10.4%.

On to `COC(=O)C1=C(c2cc3ccccc3s2)C[C@@H]2CC[C@H]1N2C(=O)NCCO`, for which the inhibition is -10.5%. As to `CC(C)c1ccc(OCC(=O)N2CCCN(C)CC2)cc1`, the inhibition was 28.1% (active).

For `CCC(C)(O)C(=O)OC1C(=O)OC2CC3C(C)=CC(=O)C(O)C3(C)C3C4(O)OCC23C1C(C)C4O` (stereo not given), the inhibition was 9.9%. Under `CN(C)P(=S)(Nc1ccccc1)C(Cl)(Cl)Cl` (stereo not given) stands 7.8%; under `COC(=O)C1=C(c2cccc(OCc3ccccc3)c2)C[C@@H]2CC[C@H]1N2C(=O)NNCc1ccccc1`, 8.8%.

For the molecule `CC(=O)c1c(O)n(C2CCCCCC2)c(=O)[nH]c1=O`, the inhibition was -12.9%.

Regarding `COC(=O)C1=C(c2ccc3ccccc3c2)C[C@@H]2CC[C@H]1N2C(=O)NCCO`, the inhibition was -3.3%. On to `CCC(=NCCc1ccccc1)c1c(O)n(C2CCCCC2)c(=O)[nH]c1=O`, for which the inhibition was 24% (active). As for `COC(=O)[C@@H]1C(OC(=O)c2ccccc2)CC2CCC1N2C` (stereo not given in full), the inhibition is -1.6%.

On to `CCCCCn1c(=O)c(C(=O)Nc2c(C)n(C)n(-c3ccccc3)c2=O)c(O)c2ccccc21`, for which the inhibition is 3.5%. Consider `O=c1[nH]c2ccccc2n1C1CCN(C(c2ccnc3ccccc23)c2nnnn2Cc2ccccc2)CC1` (stereo not given), for which the inhibition was 6.4%.

Take `COC(=O)C1=C(c2ccccc2)C[C@@H]2CC[C@H]1N2C(=O)NCc1ccco1`: the inhibition is -16.6%. For `CCOC(=O)[C@]12Cc3ccccc3[C@H]1N(C1CCCCC1)C(=O)c1cc(OC)ccc12` the value was 2.7%.
